Records with an inconclusive call do not appear. Entries that show only a call come without a potency. Activity calls are given as the source filed them. Calls follow the shape of the full dose curve. Residues, ends and D or L forms follow the SMILES beside them.
assay: qHTS assay to identify small molecule agonists of the AP-1 signaling pathway (AID 1159526); details: ME-180 (cervical carcinoma) AP-1-bla reporter, beta-lactamase FRET ratio, 5 h; series mostly up to 76.8 µM

Compound	Potency
O=C(O)CCC(=O)O	inactive
CCCC(O)C(CC)CO (configuration not stated)	inactive
CC(O)CO (configuration not stated)	inactive
CC(O)CN(CCN(CC(C)O)CC(C)O)CC(C)O (configuration not stated)	inactive
O=C(O)c1cccnc1	inactive
O=C(O)C(=O)O	inactive
CC(=O)Nc1nnc(S(N)(=O)=O)s1	inactive
OC(Cn1cncn1)(Cn1cncn1)c1ccc(F)cc1F	inactive
O=C(O)c1cccc([N+](=O)[O-])c1	inactive
CC(O)C(=O)O (configuration not stated)	inactive
Nc1ccn([C@H]2CC[C@@H](CO)O2)c(=O)n1	inactive
CC1(C)[C@@H]2CC[C@@]1(C)C(=O)C2	inactive
Nc1ccc(S(=O)(=O)Nc2nccs2)cc1	inactive
COC(=O)[C@H](Cc1ccccc1)NC(=O)[C@@H](N)CC(=O)O (H-Asp-Phe-OMe)	inactive
O=C1NC(=O)c2ccccc21	inactive
CCCCCCCCCCCCCCCC(=O)O	inactive
Cc1ccc(C)c(OCCCC(C)(C)C(=O)O)c1	inactive
CC(=O)OCC(COC(C)=O)OC(C)=O	inactive
C1N2CN3CN1CN(C2)C3	inactive
O=c1cc[nH]c(=S)[nH]1	inactive
CCCNC(=O)NS(=O)(=O)c1ccc(Cl)cc1	inactive
Nc1ccc(O)c(C(=O)O)c1	inactive
NC(N)=NC(=O)c1nc(Cl)c(N)nc1N	inactive
CC(C)[C@@H]1CC[C@@H](C)C[C@H]1O	inactive
Cc1ccc(S(=O)(=O)NC(=O)NN2CCCCCC2)cc1	inactive
O=C(c1ccccc1)c1ccccc1	inactive
O=C1CN(/N=C/c2ccc([N+](=O)[O-])o2)C(=O)N1	inactive
